Among the data in PubChem BioAssay (Tox21) are outcome and Potency values, retold here.

Results filed as inconclusive are left out. Unmarked numbers belong to inactive results. Calls of active or inactive are those of the source. Unless noted, calls come from the whole dose curve; as a rule, active = well fitted curve in the direction sought with a large enough effect in the repeat runs; inconclusive = weak or mixed curves; inactive = no such curve, though single readings can be large; an effect the other way counts as inactive or inconclusive.

Assay [1] is described as follows: qHTS assay to identify small molecule agonists of the RXR signaling pathway - cell viability counter screen (AID 1159529).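 Note: HEK 293T cells carrying an RXR-alpha UAS beta-lactamase reporter; series mostly up to about 77 µM; nearly all actives have a fitted effect of over 50% in size.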 An outline of the steps:
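RXR-alpha-UAS-bla HEK 293T cells in medium with 2% charcoal-stripped FBS were preincubated 5 hr, then exposed to compounds for 16 hr at 37 C. Viability was read as CellTiter-Glo luminescence after 30 min at room temperature.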
Background: Quantitative high-throughput screening tests each substance at several concentrations.

A short description of assay [2]: qHTS assay to identify small molecule antagonists of the retinoid acid receptor (RAR) signaling pathway - cell viability counter screen (AID 1159551). Note: nearly all actives have a fitted effect of over 35% in size. A digest of the protocol:
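Cytotoxicity counter screen in C3RL4 cells: 6 h compound exposure with 1 uM retinol (final), viability from cellular ATP by luminescence.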

Assay [3] can be described thus: qHTS assay to identify small molecule antagonists of the retinoic acid receptor (RAR) signaling pathway (AID 1159552; note: nearly all actives have a fitted effect of over 50% in size). A digest of the protocol: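 RARE-luc C3RL4 cells; cpds + 1 uM (final) retinol, 6 hr, 37 C/5% CO2; luciferase reagent, 30 min RT, luminescence readout. Inhibitors of retinol-driven signal scored.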
A short description of assay [4]: qHTS assay to identify small molecule agonists of the retinoic acid receptor (RAR) signaling pathway (AID 1159553). Note: potency is the fitted concentration of half-maximal effect. An outline of the steps:
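Agonist activity was scored in C3RL4 cells bearing a retinoic acid response element luciferase construct. Cells were treated with compounds for 6 hr at 37 C, and luciferase signal was measured as luminescence.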

The target of assay [5] is Luciferin 4-monooxygenase (Photinus pyralis) (UniProt P08659). The assay can be described thus: qHTS assay to identify small molecule inhibitors of firefly luciferase (AID 1224835). Note: series mostly up to about 120 µM; nearly all actives have a fitted effect of over 25% in size. A digest of the protocol: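 Biochemical qHTS: compounds run as interplate titrations against purified firefly enzyme, with D-luciferin and ATP each at its KM concentration. Light output recorded by CCD imaging.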

A short description of assay [6]: qHTS assay to identify small molecule agonists of the constitutive androstane receptor (CAR) signaling pathway - cell viability counter screen (AID 1224836). Note: series mostly up to about 92 µM; nearly all actives have a fitted effect of over 45% in size. An outline of the steps:
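HepG2 cells stably carrying hCAR and a CYP2B6-2.2kb reporter were plated 4 h, then given compounds at 15 concentrations plus PK11195 (final 0.75 uM). After 23 h at 37 C, viability was read by CellTiter-Fluor fluorescence.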

Assay [7] in a line: qHTS assay to identify small molecule antagonists of the constitutive androstane receptor (CAR) signaling pathway - cell viability counter screen (AID 1224837). Note: series mostly up to about 92 µM; nearly all actives have a fitted effect of over 45% in size. A digest of the protocol: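 Multiplexed cytotoxicity read-out for the CAR antagonist screen: double-stable HepG2-CYP2B6-hCAR cells co-treated with 50 nM CITCO (final) and compound over 15 concentrations, incubated 23 hr, then assessed by CellTiter-Fluor fluorescence.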

Assay [8] addresses Nuclear receptor subfamily 1 group I member 3 (Homo sapiens) (UniProt Q14994). Briefly: qHTS assay to identify small molecule antagonists of the constitutive androstane receptor (CAR) signaling pathway (AID 1224838). Note: nearly all actives have a fitted effect of over 40% in size. An outline of the steps: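 Compounds were titrated across 15 concentrations onto HepG2 cells double-stably expressing hCAR and a CYP2B6-2.2kb reporter, together with 50 nM CITCO (final). After 24 h at 37 C, luciferase activity was measured by luminescence.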

For assay [9] the target is unchanged. The assay can be described thus: qHTS assay to identify small molecule agonists of the constitutive androstane receptor (CAR) signaling pathway (AID 1224839). Note: series mostly up to about 92 µM; nearly all actives have a fitted effect of over 15% in size. A digest of the protocol: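 HepG2 cells stably expressing hCAR and a CYP2B6-2.2kb luciferase reporter were treated with compounds at 15 concentrations plus 0.75 uM PK11195 (final) for 24 h at 37 C; luminescence was read after ONE-Glo addition.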

A short description of assay [10]: qHTS assay to identify small molecule antagonists of the estrogen related receptor signaling pathway with the pleiotropic PPARgamma coactivator (PGC) from Tox21 10K library - cell viability counter screen (AID 1224840; active = well fitted cell-killing curve with a large enough effect in the repeat runs, not every such curve was filed as active; note: nearly all actives have a fitted effect of over 40% in size). A digest of the protocol:
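Step one, plate 2,000 PGC/ERR cells per well; step two, incubate 6 h at 37 C/5% CO2; step three, pin-transfer compounds; step four, incubate 17.5 h; step five, add CellTiter-Fluor and read fluorescence after 30 min.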

The nature of assay [11]: qHTS assay to identify small molecule agonists of the hypoxia (HIF-1) signaling pathway - cell viability counter screen (AID 1224844; calls by dose curve; note: nearly all actives have a fitted effect of over 50% in size). A digest of the protocol: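 Tox21 10K compounds were added to HRE-bla ME-180 cells (0.5% dialyzed FBS) and incubated 17 hrs at 37C; ATP-based CellTiter-Glo luminescence then reported cell viability in the same wells.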
A short description of assay [12]: qHTS assay to identify small molecule agonists of H2AX (AID 1224845; active = well fitted activation curve with a large enough effect in the signal ratio in the repeat runs, not every such curve was filed as active; the % refers to the signal ratio). An outline of the steps: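 Wild-type CHO-K1 cells, plated overnight, exposed 3hr at 37C to 15 concentrations (0.76% DMSO final). Lysed, then HTRF anti-pH2AX (S139) cryptate and anti-H2AX-d2 antibodies, 24 hr room temperature; 665/620 nm emission read.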
The nature of assay [13]: qHTS assay to identify small molecule agonists of the hypoxia (HIF-1) signaling pathway (AID 1224846; active = well fitted activation curve with a large enough effect in the signal ratio in the repeat runs, not every such curve was filed as active; the % refers to the signal ratio). A digest of the protocol:
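Steps: seed ME-180 HRE-bla cells (2,000/well, 0.5% dialyzed FBS); incubate 5 hrs at 37C; pin-transfer compounds or DMSO; incubate 17 hrs; add LiveBLAzer B/G substrate CCF4-AM; measure reporter activation by FRET.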

A short description of assay [14]: qHTS assay to identify small molecule agonists of H2AX - cell viability counter screen (AID 1224847; calls by dose curve; note: top concentration of the series differs between compounds; nearly all actives have a fitted effect of over 30% in size). A digest of the protocol: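 Wild-type CHO-K1 cells (10% FBS medium) were plated overnight at 37C, exposed to compounds at 15 concentrations for 3 hr at 37C (0.76% DMSO final), and viability was read as CellTiter-Glo luminescence after 30 min at room temperature.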

Assay [15] in a line: qHTS assay to identify small molecule antagonists of the estrogen related receptor signaling pathway with the pleiotropic PPARgamma coactivator (PGC) from Tox21 10K library (AID 1224841; call rule not given here; note: series mostly up to about 92 µM; actives are mostly falling curves and most rising ones were filed inactive; nearly all actives have a fitted effect of over 50% in size). An outline of the steps:
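Antagonism in this quantitative HTS is taken from loss of luciferase signal in PGC/ERR cells. Cells (2,000/well) are treated with compounds in DMSO after a 6 h settling period and read by One-Glo luminescence after 18 h.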

Assay [16] can be described thus: qHTS assay to identify small molecule agonists of the estrogen related receptor signaling pathway with the pleiotropic PPARgamma coactivator (PGC) from Tox21 10K library (AID 1224842). Note: nearly all actives have a fitted effect of over 15% in size. An outline of the steps:
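PGC/ERR reporter cell line, 2,000 cells per well, incubated 6 h at 37 C before 23 nL compound in DMSO was added. After 18 h at 37 C, One-Glo luminescence read following 30 min at room temperature.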

The nature of assay [17]: qHTS assay to identify small molecule antagonists of the estrogen related receptor (ERR) signaling pathway from Tox21 library (AID 1224848). Note: nearly all actives have a fitted effect of over 50% in size. An outline of the steps:
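Luminescent reporter read-out (ONE-Glo) from NTP's ERR cell line after 18 h treatment at 37 C with DMSO-dissolved Tox21 compounds; cells pre-plated 6 h beforehand at 2,000 per well.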

A short description of assay [18]: qHTS assay to identify small molecule antagonists of the estrogen related receptor (ERR) signaling pathway from Tox21 library - cell viability counter screen (AID 1224834). Note: nearly all actives have a fitted effect of over 30% in size. An outline of the steps:
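Cytotoxicity of test substances is gauged in the same ERR cells used for the antagonist screen, after 17.5 h of compound treatment at 37 C, by CellTiter-Fluor fluorescence measured after 30 min.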

In assay [19] the target is Thyrotropin receptor (Homo sapiens) (UniProt P16473). The assay can be described thus: qHTS assay to identify small molecule agonists of the thyroid stimulating hormone receptor (TSHR) signaling pathway (AID 1224843; calls by dose curve; note: nearly all actives have a fitted effect of over 45% in size). An outline of the steps:
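Steps: seed 800 TSHR-HEK293 cells per well; add test compound and hold 30 min at ambient temperature; dispense cAMP-d2 then anti-cAMP cryptate; incubate 1 h at ambient; measure fluorescence intensity.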

Sequence of Thyrotropin receptor (Homo sapiens) (P16473 whole entry, looked up): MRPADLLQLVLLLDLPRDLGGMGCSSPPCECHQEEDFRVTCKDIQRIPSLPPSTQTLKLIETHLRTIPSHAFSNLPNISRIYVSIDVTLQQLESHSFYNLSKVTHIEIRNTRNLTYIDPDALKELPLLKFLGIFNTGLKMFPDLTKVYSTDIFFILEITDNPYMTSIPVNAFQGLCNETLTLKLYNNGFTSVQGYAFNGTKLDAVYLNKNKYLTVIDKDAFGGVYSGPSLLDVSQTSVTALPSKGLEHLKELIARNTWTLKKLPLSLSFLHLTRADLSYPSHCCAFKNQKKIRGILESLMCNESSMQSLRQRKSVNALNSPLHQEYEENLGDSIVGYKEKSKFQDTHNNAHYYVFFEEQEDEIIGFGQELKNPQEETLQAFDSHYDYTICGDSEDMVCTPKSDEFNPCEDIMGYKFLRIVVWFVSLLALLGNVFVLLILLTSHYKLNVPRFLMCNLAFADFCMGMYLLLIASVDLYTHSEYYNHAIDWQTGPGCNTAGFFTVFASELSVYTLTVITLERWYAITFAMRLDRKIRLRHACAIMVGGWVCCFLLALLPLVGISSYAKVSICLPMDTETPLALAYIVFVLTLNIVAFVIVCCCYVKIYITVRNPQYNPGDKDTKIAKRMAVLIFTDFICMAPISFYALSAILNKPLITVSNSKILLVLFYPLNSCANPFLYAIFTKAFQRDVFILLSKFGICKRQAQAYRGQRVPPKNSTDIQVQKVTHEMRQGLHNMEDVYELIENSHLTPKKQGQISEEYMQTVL
Sequence of Luciferin 4-monooxygenase (Photinus pyralis) (P08659 whole entry, looked up): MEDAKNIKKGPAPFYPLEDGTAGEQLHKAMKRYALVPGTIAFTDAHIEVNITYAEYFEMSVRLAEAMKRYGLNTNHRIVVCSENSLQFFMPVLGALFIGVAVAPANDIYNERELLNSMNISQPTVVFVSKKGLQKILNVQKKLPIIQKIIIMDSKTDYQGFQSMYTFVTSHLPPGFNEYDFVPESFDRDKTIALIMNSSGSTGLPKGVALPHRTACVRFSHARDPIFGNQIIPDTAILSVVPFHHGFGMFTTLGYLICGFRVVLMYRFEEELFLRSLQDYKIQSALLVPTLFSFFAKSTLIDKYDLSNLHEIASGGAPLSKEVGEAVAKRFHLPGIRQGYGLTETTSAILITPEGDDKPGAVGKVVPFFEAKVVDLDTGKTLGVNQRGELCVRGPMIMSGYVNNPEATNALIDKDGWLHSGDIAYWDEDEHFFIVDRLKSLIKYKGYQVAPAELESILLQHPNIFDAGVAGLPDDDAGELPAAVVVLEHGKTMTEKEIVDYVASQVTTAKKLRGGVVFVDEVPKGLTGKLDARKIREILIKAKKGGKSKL
Sequence of Nuclear receptor subfamily 1 group I member 3 (Homo sapiens) (Q14994 whole entry, looked up): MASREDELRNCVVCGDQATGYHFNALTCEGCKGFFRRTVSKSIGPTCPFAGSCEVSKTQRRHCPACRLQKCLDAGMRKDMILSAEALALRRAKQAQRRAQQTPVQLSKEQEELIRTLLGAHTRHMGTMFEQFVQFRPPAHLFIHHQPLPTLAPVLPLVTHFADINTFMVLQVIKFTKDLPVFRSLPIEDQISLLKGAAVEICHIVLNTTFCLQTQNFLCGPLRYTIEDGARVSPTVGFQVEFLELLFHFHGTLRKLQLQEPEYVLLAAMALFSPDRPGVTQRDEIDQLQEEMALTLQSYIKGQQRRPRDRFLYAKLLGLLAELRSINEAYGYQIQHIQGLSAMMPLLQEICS

Turning to `[O-][n+]1cccc(/C(Cl)=N/OC[C@@H](O)CN2CCCCC2)c1`, the compound was called inactive in assay [1], in [2], in assay [3], in [6], in assay [7] and in assay [10]. In addition, the outcome in assay [11], in [12], in [13] and in [14] was inactive. The Potency result in assay [4], in assay [5], in assay [8] and in [9] was “inactive” throughout.
Regarding `C/C=C(\C)C(=O)OCCc1ccccc1`, the call in assay [1], in assay [2], in assay [6], in assay [7], in assay [10] and in assay [15] was inactive. In addition, the call in assay [16], in assay [12], in assay [13] and in assay [14] was inactive. Besides, the Potency in [4] was 27.3 µM (active). Further, the Potency entry in assay [8] and in [17] was “inactive” each time.
Turning to `CCN1CCCC1CN` (centres undefined), the result in assay [1], in [2], in [3], in assay [18], in [6] and in [7] was inactive. Further, the result in assay [10], in [19], in assay [11], in assay [12], in [13] and in assay [14] was inactive. Also, the Potency result in [4], in [5] and in [9] was “inactive” each time.
For `CC1c2ccccc2CN1NC(=O)c1ccc(Cl)c(S(N)(=O)=O)c1` (centres undefined), the compound was classed as inactive in [1], in assay [2], in [3], in [6], in assay [7] and in assay [10]. Also, the outcome in [16], in assay [19], in [11], in assay [12], in [13] and in [14] was inactive. The Potency entry in assay [5], in assay [8] and in [17] was “inactive” in each case.
As for `Cc1ccc(N)cc1S(=O)(=O)O`, the compound was called inactive in [2], in assay [3], in assay [6], in assay [7], in assay [10] and in assay [19]. In addition, the result in assay [11], in assay [12], in assay [13] and in assay [14] was inactive. Besides, the Potency result in assay [4] and in [8] was “inactive” each time.
As to `CC(=O)CCc1ccc(OC(C)=O)cc1`, the result in assay [2], in assay [18], in assay [6], in assay [7], in [10] and in assay [19] was inactive. Besides, the call in [11], in [12], in assay [13] and in assay [14] was inactive. Further, the Potency result in assay [4], in [5], in assay [8] and in assay [9] was “inactive” each time.
Consider `CCCCOC(=O)C(C)O` (centres undefined), for which the outcome in assay [1], in [2], in assay [3], in assay [18], in assay [6] and in [7] was inactive. In addition, the outcome in assay [10], in assay [19], in assay [11], in [12], in assay [13] and in assay [14] was inactive. For the same compound, the Potency result in assay [4], in assay [5], in [8] and in assay [9] was “inactive” each time.
In the case of `Cc1ccnc(N)c1`, the outcome in assay [1], in assay [2], in assay [3], in assay [18], in assay [6] and in [7] was inactive. The outcome in assay [10], in assay [19], in assay [11], in [13] and in assay [14] was inactive. The Potency entry in assay [4], in assay [5], in [8] and in assay [9] was “inactive” in each case.
